# Screens as filed in PubChem.
# An excerpt weighted towards active compounds, which were near 22% of everything screened.
# Cycloheximide cs – counter-screen hit for Shiga toxin inhibitors, cycloheximide; max response, %; cell reporter, cycloheximide protein synthesis inhibition counterscreen; AID 2314; 12% of 300,000 active; in the data active means max response mostly above about 13%, no sharp cut-off; inactive means mostly below about 14%; further: read at 38.3 µM for the half of the compounds with a filed dose; 0% is about no effect
# LmPK inhibitor – inhibitors of Leishmania mexicana pyruvate kinase; Q27686; purified LmPK, Kinase-Glo ATP luminescence, 1 h; Potency, µM (series often up to 57.5 µM), without a hit: at the top dose activity change, negative = inhibition, hits mostly inhibitors; 0.37% of 290,000 active; AID 1721; further: potency means the concentration at half of the fitted maximal effect; on the % scale 0 is the no-effect control and ±100 the full control effect
# Target sequence (Q27686 whole entry, looked up): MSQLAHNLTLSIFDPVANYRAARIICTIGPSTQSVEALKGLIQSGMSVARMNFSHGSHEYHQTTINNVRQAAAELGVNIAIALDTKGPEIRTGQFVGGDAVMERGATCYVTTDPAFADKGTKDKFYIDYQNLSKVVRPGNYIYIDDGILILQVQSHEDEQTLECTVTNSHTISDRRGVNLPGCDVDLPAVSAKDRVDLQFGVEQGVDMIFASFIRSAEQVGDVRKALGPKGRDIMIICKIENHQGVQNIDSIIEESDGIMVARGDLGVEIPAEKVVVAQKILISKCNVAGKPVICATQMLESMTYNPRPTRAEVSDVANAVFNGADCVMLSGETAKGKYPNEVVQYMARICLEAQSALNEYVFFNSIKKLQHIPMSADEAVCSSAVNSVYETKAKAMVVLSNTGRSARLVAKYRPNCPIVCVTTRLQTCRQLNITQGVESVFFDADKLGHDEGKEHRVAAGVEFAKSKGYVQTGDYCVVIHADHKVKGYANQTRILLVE
#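 Kinase-Glo luminescence read after 1 h RT reaction of 0.1 nM LmPK with 0.5 mM PEP and 0.1 mM ADP. Activity scaled between uninhibited and enzyme-free controls.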
# Pf growth 96h – P. falciparum growth inhibition at 96 hours. P. falciparum luciferase reporter growth, 96 h. Potency, µM (highest dose often 28.7 µM), inactives show top-dose activity change, negative = inhibition, usual class: inhibitors. 6.9% of 320,000 active; further: potency means the concentration at half of the fitted maximal effect; on the % scale 0 is the no-effect control and ±100 the full control effect
#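 Erythrocytes infected with luciferase-expressing P. falciparum were dispensed at 2% hematocrit and 0.05% parasitemia (final), then incubated with compounds 96 hours at 37 C in 5% CO2. Luminescence after detection reagent addition reported growth.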
# Shiga toxin inh – blocks Shiga toxin action in Vero cells. Vero cells, Shiga toxin protein synthesis inhibition reporter. inhibition, % at 38.7 µM. 9.2% of 290,000 active. AID 2315; in the data active means inhibition mostly above about 28%, no sharp cut-off; inactive means mostly below about 43%; further: 0% is about no effect
# Pf growth 48h – inhibits P. falciparum growth in the first generation, 48 h. P. falciparum luciferase growth in erythrocytes, 48 h. Potency, µM (series often up to 28.7 µM), inactives show at the top dose activity change, negative = inhibition, usual class: inhibitors. 5.9% of 310,000 active; further: potency means the concentration at half of the fitted maximal effect; on the % scale 0 is the no-effect control and ±100 the full control effect
#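 Erythrocytes infected with P. falciparum carrying an integrated firefly luciferase reporter (2% hematocrit, 0.1% parasitemia final) were exposed to compounds in RPMI 1640 with 0.5% Albumax at 37 C, 5% CO2. Growth inhibition was scored as reduced luminescence.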
# * = called active by the depositor; ? = inconclusive; / = not tested or not shown; [ ] = another dose, or the depositor's remark. Unless noted, the call rests on the fitted dose curve; in most records, active means well fitted inhibition curve with a large enough effect; inconclusive means small, poorly fitted or top-dose-only effect, or another doubt; inactive means no such curve, though single readings can be large or run the other way.
SMILES,Cycloheximide cs,LmPK inhibitor,Pf growth 96h,Shiga toxin inh,Pf growth 48h
CCN(C(=O)Cc1ccccc1OC)c1nnc(-c2ccncc2)s1,-1,2%,?,-18,?
O=C(N/N=C/c1ccccc1)c1cc(-c2ccc3c(c2)OCO3)n[nH]1,14*,-3%,7%,-6,18%
O=C(COc1ccc2c3c(c(=O)oc2c1)CCCC3)NCc1cccnc1,2,-10%,?,-17,?
O=C(CSc1ccc(-c2ccccn2)nn1)NC1CCCC1,15,-1%,?,25,6%
CCOC(=O)[C@H]1[C@H]2COc3cc(OC)ccc3[C@@H]2N2C(=O)N(c3ccc(Cl)cc3)C(=O)[C@@]12C,-1,2%,5.2µM*,-5,-94%
CC(C)CC(=O)Nc1cc([N+](=O)[O-])ccc1Cl,1,-3%,46%,-22,1%
C[N+](C)(C)CCCNC(=O)c1ccc(/C=N/O)nc1,10,1%,?,-5,35%
Cc1ccc(-n2cc(CN3CCC(O)(c4ccccn4)CC3)c(-c3ccc(F)cc3)n2)cc1,1,3%,2.3µM*,21,4.7µM*
c1cncc(-c2nc(NCc3ccco3)c3ccccc3n2)c1,14,-7%,35%,-7,12µM*
CN(C(=S)NC(=O)c1ccc(Br)o1)c1ccccc1,11,-1%,36%,30*,12%
O=C(N/N=C/C(Cl)=C\c1ccccc1)c1cnccn1,53*,-5%,?,132*,/
Nc1nc(Nc2ccccc2)nc(NC2CCCCC2)c1[N+](=O)[O-],-4,4%,13µM*,-6,?
Cc1oc(-c2ccccc2F)nc1CS(=O)(=O)CC(=O)NCCCN1CCN(C)CC1,-5,1%,10µM*,11,-3%
CN(Cc1ccccc1)C(=O)c1ccc(NC(=O)Cc2cccc(NC(=O)C3CCCN(C(=O)CCc4ccccc4)C3)c2)cc1 (configuration not stated),/,/,1.5µM*,/,3.7µM*
O=C(CCN=C1NS(=O)(=O)c2ccccc21)OCc1cccc(Cl)c1,/,/,23%,/,10%
CC(OC(=O)CCc1cc(C(C)(C)C)c(O)c(C(C)(C)C)c1)C(=O)NC1CC1 (configuration not stated),/,/,0.66µM*,/,0.47µM*
CC(C)CN(CC(C)C)C(=O)c1cc2c(=O)n3ccccc3nc2s1,3,-3%,4%,17,-62%
COc1cc(C(=O)Nc2ccncc2)cc(OC)c1OC,13,4%,?,6,27%
N#C/C(=C\c1ccc(OC(=O)c2ccc(Cl)s2)cc1)c1nc2ccccc2[nH]1,50*,-3%,?,17*,1%
O=C(CCc1nc2ccccc2c(=O)[nH]1)NCc1cccc(Cl)c1,1,-3%,/,-6,20%
COc1ccc(C(=O)NC(=S)N2CCCc3ccccc32)cc1OC,21*,-1%,?,15,9%
Cc1cc(NC(=O)c2ccc(NC(=O)c3cccs3)cc2)no1,11,-1%,102%,15,6%
CCCCn1c(N)c(N(CC(C)C)C(=O)c2cc3c(s2)CCCCC3)c(=O)[nH]c1=O,/,/,-12%,/,6%
CCS(=O)(=O)Nc1ccc(-c2nc3cccnc3s2)cc1,41*,-27%,282%,73*,-7%
Cc1ccc(C2C(C#N)=C(N)Oc3n[nH]c(C)c32)cc1 (configuration not stated),-4,2%,/,-8,4%
SMILES,Cycloheximide cs,LmPK inhibitor,Pf growth 96h,Shiga toxin inh,Pf growth 48h
CS(=O)(=O)CCC(C(=O)O)N1C(=O)c2ccc(Oc3ccc(Cl)cc3)cc2C1=O (configuration not stated),-5,-5%,-4%,-2,-9%
O=C(NNC(=O)C1CCC1)c1ccccc1F,/,/,26%,/,-11%
COc1cc(OC)cc(C(=O)NCC(=O)OC2CCCCC2=O)c1 (configuration not stated),/,/,-29%,/,?
CCOc1cc2c(cc1/C=C/c1noc(C)c1[N+](=O)[O-])OC(C)C2 (configuration not stated),-2,-6%,?,3,-10%
O=C(Cn1c(C(=O)N2CCc3ccccc3C2)cc2sccc21)c1ccccc1,-3,6%,-5%,-4,15µM*
COc1cc(/C=N\NC(=O)c2ccc(-c3ccccc3)cc2)ccc1OCC(N)=O,-2,6%,-6%,1,-7%
O=C(Nc1nncs1)C1COc2ccccc2O1 (configuration not stated),14*,-10%,36%,50*,40%
CC(=O)Nc1ccc(C#Cc2ccc(NC(C)=O)cc2)cc1,34*,2%,72%,68*,47%
COc1cc(OC)c2c(C)cc(=O)oc2c1C(CCN1CCOCC1)c1ccc2c(c1)OCO2 (configuration not stated),-1,1%,?,-5,?
C=CCN(C(=O)c1csnn1)C(C(=O)NCc1ccc(F)cc1)c1cccs1 (configuration not stated),-4,1%,12%,-12,8%
Cc1ccc(C(=O)CNc2nc3c(c(=O)[nH]c(=O)n3C)n2Cc2ccccc2)cc1,-4,4%,9.3µM*,-14,13µM*
O=C(c1ccc(Br)s1)N1CCc2ccccc2C1,49*,-5%,37%,152*,46%
C#CCNc1c2c(nc3ncnn13)CC(C)CC2 (configuration not stated),-3,-6%,25%,1,8%
COc1ccc(NC(=O)c2cccs2)cc1O,58*,-13%,140%,70*,174%
COc1ccc(/C=N/c2nc3ccccc3n2C)cc1OC,27,?,24%,-10,1%
C[C@@H](CN1C2=NC[C@H](Cc3ccccc3)N2C[C@H]1Cc1ccc(O)cc1)NC(=O)CCC1CCCCC1,1,-4%,15µM*,-13,?
O=C(CN1CCN(S(=O)(=O)c2cc(C(F)(F)F)ccc2Cl)CC1)N1CCc2ccccc2C1,/,/,?,/,13µM*
O=C1CC(C(=O)N2CCc3ccccc32)CN1c1ccccc1 (configuration not stated),2,-1%,-4%,-4,-3%
CCCCCc1ccc(OCCCC[n+]2ccccc2)c(CCCCC)c1,-5,5%[11.5 µM],-2%,31,0.93µM*
CCc1nc(N2CCN(C(C)=O)CC2)c2c3c(sc2n1)CC(C(C)(C)C)CC3 (configuration not stated),-1,1%,45%,-3,?
O=C(Nc1ccc2nc(-c3ccccn3)[nH]c2c1)C1CCCCC1,36*,1%,13%,57*,14%
N/C(CC1CC1(Cl)Cl)=N\OC(=O)c1ccccc1 (configuration not stated),45*,-1%,?,71*,?
O=C(Nc1ccccc1)O/N=C/c1ccncc1,17*,-13%,?,38,6%
CCN(CC)CCN1C(=O)C(=O)/C(=C(/O)c2ccc(S(=O)(=O)N3CCOCC3)cc2)C1c1ccc(C)cc1 (configuration not stated),-1,-1%,-6%,11,-15%
CC(=O)Nc1ccc(-c2cc(-c3ccc(NC(C)=O)cc3)nc(-c3ccccc3)n2)cc1,-1,0%,?,15,7%
CCn1cc(/C=C(\NC(=O)c2ccc(OC)c(OC)c2)C(=O)NCCCN2CCOCC2)c2ccccc21,-2,-4%,?,-3,1%
